Assay [1] can be described thus: qHTS to identify inhibitors of the type 1 interferon - major histocompatibility complex class I in skeletal muscle: primary screen against the NCATS Mechanism Interrogation Plate v5.0 (MIPE) Libary (AID 1347411). Further: nearly all actives have a fitted effect of over 65% in size. Further: potency means the concentration at half of the fitted maximal effect.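 On activity change, negative = inhibition: plate controls were vehicle for no effect and reference inhibitor for full effect.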 In a few lines: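 HLA-B HiBit myoblasts, dexamethasone-free medium + 4 ng/ml IFN-b, 24 h compound, 11-pt 1:3 from 46 uM final. Readout: Nano-Glo HiBiT lytic luminescence after 10 min lysis, RT.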
(In general: In qHTS, concentration-response curves come from the screen itself.)

Assay [2] has as its target Calcium and integrin-binding protein 1 (Homo sapiens) (UniProt Q99828). In words: Primary qHTS for Identification of Calcium Integrin Binding Protein 1 (CIB1) Competitor (AID 1508620). Further: top concentration of the series differs between compounds; on the % scale 0 is the no-effect control and ±100 the full control effect. In a few lines: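 Fluorescence polarization competition: GST-tagged CIB1 (1 uM final) preincubated with compound 15 min at room temperature, then FITC-labelled alphaIIb peptide (100 nM final) added. After 15 min at room temperature, polarization read at Ex 480/Em 540.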

Assay [3] is described as follows: Primary qHTS for small molecule stabilizers of the endoplasmic reticulum resident proteome: Secreted ER Calcium Modulated Protein (SERCaMP) assay (AID 1508630). Further: on the % scale 0 is the no-effect control and ±100 the full control effect. In a few lines:
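The SH-SY5Y reporter protocol was run at 3 concentrations up to 38.3 uM (primary) or 11 concentrations (follow-up): 16 h compound, 100 nM thapsigargin for 4 h, then extracellular luciferase luminescence.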

Assay [4] addresses Cytochrome P450 2D6 (Homo sapiens) (UniProt P10635). In words: Cytochrome P450 family 2 subfamily D member 6 (CYP2D6) small molecule antagonists: luciferase biochemical (cell-free) qHTS assay (AID 1645840; active means well fitted curve in the direction sought with a large enough effect in the repeat runs; an effect the other way counts as inactive or inconclusive; further: potency means the concentration at half of the fitted maximal effect; nearly all actives have a fitted effect of over 55% in size). In a few lines: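 P450-Glo CYP2D6 system: proluciferin substrate converted by enzyme to luciferin, read by luminescence proportional to activity. Enzyme-substrate mix with compound 10 min at room temperature, then NADPH regeneration 1 h before detection reagent.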

Assay [5] addresses Cytochrome P450 2C9 (Homo sapiens) (UniProt P11712). Nature of the assay: Cytochrome P450 family 2 subfamily C member 9 (CYP2C9) small molecule antagonists: luciferase biochemical (cell-free) qHTS assay (AID 1645842; active means well fitted curve in the direction sought with a large enough effect in the repeat runs; an effect the other way counts as inactive or inconclusive; further: potency means the concentration at half of the fitted maximal effect; nearly all actives have a fitted effect of over 55% in size). In short, it runs like this: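 P450-Glo CYP2C9 system: proluciferin substrate with enzyme in mix containing 0.4% BSA, 10 min at room temperature, then NADPH regeneration solution added and incubated 1 h at 37C. Detection reagent stopped reaction; luminescence read after 20 min as RLU.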

The nature of assay [6]: Primary qHTS for inhibitors of nuclear receptor binding SET domain protein 2 (NSD2) in an isogenic RCH-ACV NSD2 p.E1099K mutant (9B) (AID 1645876). Further: nearly all actives have a fitted effect of over 70% in size. Further: potency means the concentration at half of the fitted maximal effect. On activity change, negative = viability loss: on the % scale 0 is the no-effect control and ±100 the full control effect.
The nature of assay [7]: Primary qHTS for inhibitors of nuclear receptor binding SET domain protein 2 (NSD2) in an RCH-ACV wild type WT cells (2C) (AID 1645877). Further: nearly all actives have a fitted effect of over 70% in size. Further: potency means the concentration at half of the fitted maximal effect.
For assay [8], the target named is Protein phosphatase 1D (Homo sapiens) (UniProt O15297). Nature of the assay: RapidFire Mass Spectrometry qHTS Assay for Modulators of WT P53-Induced Phosphatase 1 (WIP1) (AID 1347424).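 Further: series mostly up to about 63 µM; plate controls were DMSO wells for no effect and GSK830371 inhibitor control at 10 µM for full effect.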 In short, it runs like this: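 RapidFire MS readout of dephosphorylated VEPPL-S-QETFS product, with 1 uM isotope-labelled peptide standard. Reaction: 10 nM WIP1, 2 uM phosphopeptide substrate, 5 min, room temperature, after 1 h compound preincubation; stopped with 0.5% formic acid.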

The target is the same in assay [9]. Nature of the assay: Rhodamine-PBP qHTS Assay for Modulators of WT P53-Induced Phosphatase 1 (WIP1) (AID 1347425). Further: % of control where 0% means no effect. In short, it runs like this: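 The read-out is the change in Rhodamine-PBP fluorescence (f1 - f0, ex 525/em 598 nm) as Pi is released, read each minute for 11 min. Final reaction: 5 nM WIP1, 10 uM phosphopeptide VEPPL-pS-QETFS, 10 uM Rh-PBP, 50 mM Tris-HCl pH 7.5, 30 mM MgCl2. Compound was preincubated with enzyme for 1 hour at room temperature.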

Assay [10] can be described thus: Primary qHTS for inhibitors of La Crosse Virus (LACV) - induced cell death in SH-SY5Y cells (AID 1508616).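 Further: top concentration of the series differs between compounds; 0% = infected DMSO wells and 100% = uninfected DMSO wells; higher means more rescue of cells from virus-induced death.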 In a few lines: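 Cytopathicity rescue screen: compounds pinned onto SH-SY5Y cells, which are then infected with LACV (MOI 0.01) and held 6 days at 37C. Percent activity is scaled between infected DMSO control and uninfected DMSO control.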

Several values for one entry are separate records, joined by “and”; a condition that tells them apart may be missing. Equal entries are not always repeated. Results filed as inconclusive are left out. Unmarked numbers belong to inactive results. Activity calls are given as the source filed them. Unless noted, the call rests on the fitted dose curve; in most records, active means well fitted curve in the direction sought with a large enough effect; inconclusive means small, poorly fitted or top-dose-only effect, or another doubt; inactive means no such curve, though single readings can be large; an effect the other way counts as inactive or inconclusive. Residues, ends and D or L forms follow the SMILES beside them. *: point of attachment. Cbz = O=C(OCc1ccccc1)*

Chain of Calcium and integrin-binding protein 1 (Homo sapiens) (Q99828 whole entry, looked up): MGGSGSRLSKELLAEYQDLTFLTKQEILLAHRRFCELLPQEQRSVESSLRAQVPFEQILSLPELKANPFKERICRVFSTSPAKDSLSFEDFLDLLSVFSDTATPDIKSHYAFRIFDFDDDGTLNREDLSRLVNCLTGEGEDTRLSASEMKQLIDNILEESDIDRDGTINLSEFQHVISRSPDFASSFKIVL
Chain of Cytochrome P450 2C9 (Homo sapiens) (P11712 whole entry, looked up): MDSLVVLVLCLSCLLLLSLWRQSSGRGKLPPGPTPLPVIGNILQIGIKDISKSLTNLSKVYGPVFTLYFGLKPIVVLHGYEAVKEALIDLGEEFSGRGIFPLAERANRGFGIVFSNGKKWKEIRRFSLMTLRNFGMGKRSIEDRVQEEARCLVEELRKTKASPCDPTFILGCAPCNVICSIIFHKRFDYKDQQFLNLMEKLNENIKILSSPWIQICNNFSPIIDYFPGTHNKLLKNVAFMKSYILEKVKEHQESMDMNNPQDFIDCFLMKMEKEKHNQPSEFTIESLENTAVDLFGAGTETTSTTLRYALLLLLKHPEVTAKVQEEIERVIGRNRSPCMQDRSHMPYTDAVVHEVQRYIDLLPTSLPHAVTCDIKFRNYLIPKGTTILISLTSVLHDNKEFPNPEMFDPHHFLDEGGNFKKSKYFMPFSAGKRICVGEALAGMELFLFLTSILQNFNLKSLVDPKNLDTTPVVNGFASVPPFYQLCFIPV
Chain of Protein phosphatase 1D (Homo sapiens) (O15297 whole entry, looked up): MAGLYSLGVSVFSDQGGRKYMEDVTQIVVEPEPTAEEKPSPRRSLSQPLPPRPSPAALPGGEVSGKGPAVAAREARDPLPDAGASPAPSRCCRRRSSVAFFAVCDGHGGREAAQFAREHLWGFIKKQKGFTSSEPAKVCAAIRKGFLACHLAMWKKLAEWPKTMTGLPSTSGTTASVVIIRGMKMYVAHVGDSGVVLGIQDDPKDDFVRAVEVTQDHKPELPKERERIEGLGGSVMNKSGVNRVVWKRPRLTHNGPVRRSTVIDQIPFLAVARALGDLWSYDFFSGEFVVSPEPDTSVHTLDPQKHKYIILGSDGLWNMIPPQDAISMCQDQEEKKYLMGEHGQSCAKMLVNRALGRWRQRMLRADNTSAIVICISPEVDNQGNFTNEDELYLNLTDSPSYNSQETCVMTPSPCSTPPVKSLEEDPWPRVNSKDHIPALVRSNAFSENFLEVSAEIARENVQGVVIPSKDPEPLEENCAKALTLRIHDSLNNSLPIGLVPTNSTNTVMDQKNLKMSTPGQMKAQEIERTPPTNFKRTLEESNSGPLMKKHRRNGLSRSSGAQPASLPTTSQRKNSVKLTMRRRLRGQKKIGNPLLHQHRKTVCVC
Chain of Cytochrome P450 2D6 (Homo sapiens) (P10635 whole entry, looked up): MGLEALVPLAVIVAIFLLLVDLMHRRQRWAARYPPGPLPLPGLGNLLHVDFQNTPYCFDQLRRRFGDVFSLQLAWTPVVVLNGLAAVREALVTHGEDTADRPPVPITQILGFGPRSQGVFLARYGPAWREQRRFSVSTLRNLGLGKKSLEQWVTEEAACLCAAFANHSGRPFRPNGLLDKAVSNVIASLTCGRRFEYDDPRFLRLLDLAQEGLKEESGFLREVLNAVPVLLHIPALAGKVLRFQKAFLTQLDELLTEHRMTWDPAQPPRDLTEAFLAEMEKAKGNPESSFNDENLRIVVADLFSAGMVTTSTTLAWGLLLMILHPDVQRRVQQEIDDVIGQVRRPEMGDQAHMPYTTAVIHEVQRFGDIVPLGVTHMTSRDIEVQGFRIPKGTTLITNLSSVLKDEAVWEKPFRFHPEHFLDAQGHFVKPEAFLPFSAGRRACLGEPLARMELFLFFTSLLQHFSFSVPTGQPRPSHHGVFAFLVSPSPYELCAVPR

As for `CCOc1cc2c(c(F)c1OCC)C(=N)N(CC(=O)c1cc(N3CCOCC3)c(OC)c(C(C)(C)C)c1)C2`, the Potency in assay [1] was 14.7 µM (active); in assay [4], 5.35 µM (active); in assay [5], 6.01 µM (active); in assay [6], 23 µM (active); in assay [7] it was 16.3 µM (active). Besides, the Potency entry in [2] was “inactive”. For the same molecule, the result in assay [3] was inactive.

`COc1cc(OC)c(NC(=O)Nc2cc(C)on2)cc1Cl`: the Potency entry in assay [1] and in assay [2] was “inactive” in each case. In assay [3], the result was inactive.

With `COC(=O)C1C2CC3c4[nH]c5cc(OC)ccc5c4CCN3CC2CC(OC(=O)c2cc(OC)c(OC)c(OC)c2)C1OC` (centres undefined), the Potency entry in [1] and in assay [2] was “inactive” each time. For the same molecule, the result in [3] was inactive.

For `COc1ccc(S(=O)(=O)Nc2cc(-c3c(O)ccc4ccccc34)c(O)c3ccccc23)cc1`, the Potency in assay [1] is 16.5 µM (active). Further, the Potency result in assay [2] was “inactive”. For the same molecule, the result in assay [3] was inactive.

For `O=c1ccn([C@@H]2O[C@H](CO)[C@H](O)[C@@H]2F)c(=O)[nH]1`, the Potency result in assay [1] and in assay [2] was “inactive” in each case. Also, the outcome in assay [3] was inactive.

On to `Cc1ccccc1C(=O)Nc1ccc(C(=O)N2CCCC(O)c3cc(Cl)ccc32)c(C)c1` (centres undefined), for which the Potency result in assay [1], in assay [8] and in assay [2] was “inactive” each time. Besides, the molecule was called inactive in assay [9], in assay [10] and in assay [3]. For the same molecule, the Potency is 27.5 µM (active) in assay [5], 13.3 µM (active) in assay [6] and 15 µM (active) in [7].

On to `COc1ccc(Nc2nccc(NCCO)n2)cc1`, for which the Potency result in assay [1] and in [2] was “inactive” each time. Moreover, the outcome in assay [3] was inactive.

Consider `CC(C)C[C@@H](C=O)NC(=O)[C@H](CC(C)C)NC(=O)[C@H](CC(C)C)NC(=O)OCc1ccccc1` (Cbz-Leu-Leu-Leu-aldehyde), for which the Potency is 2.08 µM (active) in [1], 1.05 µM (active) in assay [6] and 0.934 µM (active) in assay [7]. The Potency result in assay [2] is “inactive”. Further, in assay [3], the result was inactive.

On to `CC(=O)NC(CS)C(=O)O` (centres undefined), for which the Potency result in assay [1], in assay [2], in [6] and in assay [7] was “inactive” each time. The result in assay [3] was inactive.

In the case of `OC[C@H]1OC(O)C[C@@H](O)[C@H]1O` (some centres undefined), the Potency result in assay [1], in assay [2], in [6] and in assay [7] was “inactive” throughout. In assay [3], the result was inactive.

As to `Nc1nc(N)c2nc(-c3cccc(O)c3)c(-c3cccc(O)c3)nc2n1`, the Potency result in assay [1] and in assay [2] was “inactive” in each case. Moreover, the result in assay [3] was inactive. In addition, the Potency in assay [6] is 16.4 µM (active) and 18.6 µM (active); in assay [7], 13 µM (active) and 16.6 µM (active).

As for `Cn1cc(C[C@@H](N)C(=O)O)c2ccccc21`, the activity change, negative = inhibition in assay [1] was -7.72% [at 8.44 µM]. In assay [2], the Potency entry was “inactive”. The result in assay [3] was inactive. For the same molecule, in [6], the activity change, negative = viability loss was -2.38% [at 9.23 µM]. In assay [7], the outcome was “inactive [at 9.23 µM]”.

On to `CCOC(=O)C1=C(C)NC(=S)NC1c1cccc(O)c1` (centres undefined), for which the Potency result in assay [1], in assay [2] and in assay [6] was “inactive” each time. The outcome in assay [3] was inactive.

As to `CCOC(=O)C=C[C@H](C[C@@H]1CCNC1=O)NC(=O)[C@@H](CC(=O)[C@@H](NC(=O)c1cc(C)on1)C(C)C)Cc1ccc(F)cc1`, the Potency entry in assay [1], in [2] and in assay [6] was “inactive” throughout. The result in assay [3] was inactive.

With `O=C(Nc1cccc(Nc2ncc(Br)c(NCCc3cnc[nH]3)n2)c1)N1CCCC1`, the Potency in assay [1] was 5.87 µM (active); in assay [6], 0.934 µM (active); in [7], 0.59 µM (active). For the same molecule, the Potency result in assay [2] is “inactive”. In assay [3], the outcome was inactive.

Source of the values: PubChem BioAssay (NCATS).
